These results are taken from publication PMC4336329 (PLoS ONE, 2015).

Screen size: about 310,000 compounds; about 14,000 (4.5%) showed an effect of 50% or more. The effect is printed as a negative number. What follows is part of a selection rich in strong results, with near analogues and random picks from the rest.
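Further: peak tail current of the secondary pulse compared with the same well before compound.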

For the test, the target named is human ether-à-go-go-related gene (hERG) potassium channel (human, UniProt Q12809). In words: primary screen, population patch clamp on CHO cells stably expressing hERG; higher = less effect of the substance.
Sequence of human ether-à-go-go-related gene (hERG) potassium channel (Q12809 whole entry, looked up): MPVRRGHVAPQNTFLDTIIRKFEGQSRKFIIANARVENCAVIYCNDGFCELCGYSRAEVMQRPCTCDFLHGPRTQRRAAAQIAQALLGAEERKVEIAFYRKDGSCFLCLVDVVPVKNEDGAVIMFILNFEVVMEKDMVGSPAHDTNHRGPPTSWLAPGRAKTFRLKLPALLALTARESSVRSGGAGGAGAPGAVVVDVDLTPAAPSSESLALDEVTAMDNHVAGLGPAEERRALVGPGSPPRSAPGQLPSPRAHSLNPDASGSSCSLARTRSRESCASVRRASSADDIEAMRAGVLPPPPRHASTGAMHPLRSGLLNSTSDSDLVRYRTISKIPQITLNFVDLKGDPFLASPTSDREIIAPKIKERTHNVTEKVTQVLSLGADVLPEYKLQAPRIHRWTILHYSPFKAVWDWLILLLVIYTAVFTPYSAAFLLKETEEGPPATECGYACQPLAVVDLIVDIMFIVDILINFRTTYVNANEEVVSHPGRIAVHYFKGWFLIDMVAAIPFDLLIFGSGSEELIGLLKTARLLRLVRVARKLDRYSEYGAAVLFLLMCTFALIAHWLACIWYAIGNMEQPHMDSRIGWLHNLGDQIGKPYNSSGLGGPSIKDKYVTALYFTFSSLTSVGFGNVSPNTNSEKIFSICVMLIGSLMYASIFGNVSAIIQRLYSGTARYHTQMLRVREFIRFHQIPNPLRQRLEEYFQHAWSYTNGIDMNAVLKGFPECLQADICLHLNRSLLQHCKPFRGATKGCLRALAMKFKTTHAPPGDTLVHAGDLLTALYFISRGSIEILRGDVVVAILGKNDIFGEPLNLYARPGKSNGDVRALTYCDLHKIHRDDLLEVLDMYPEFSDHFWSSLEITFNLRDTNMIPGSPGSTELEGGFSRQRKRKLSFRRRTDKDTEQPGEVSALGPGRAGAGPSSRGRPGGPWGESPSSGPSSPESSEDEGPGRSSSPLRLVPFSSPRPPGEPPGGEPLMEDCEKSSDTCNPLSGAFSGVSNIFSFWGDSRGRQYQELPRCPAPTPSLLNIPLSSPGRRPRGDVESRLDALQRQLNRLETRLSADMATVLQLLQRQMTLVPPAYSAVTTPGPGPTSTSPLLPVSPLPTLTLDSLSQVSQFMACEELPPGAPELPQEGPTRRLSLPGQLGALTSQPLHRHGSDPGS
Take `O=C(Nc1ncn[nH]1)c1ccc(S(=O)(=O)N2CCOCC2)cc1`: the “hERG current change (%, negative = inhibition) at 10uM” value was -5.88%.
With `Cc1sc[n+](CC(=O)c2ccc(Br)cc2)c1C.[Br-]`, the “hERG current change (%, negative = inhibition) at 10uM” value is recorded as -12.7%.
The result for `CCN(C(=O)CSc1ccc2ccccc2n1)C1CCS(=O)(=O)C1` (centres unmarked) reads -7.61%; that for `Cc1cc(Br)ccc1OCC(=O)N1CCCCCC1`, -12.1%; that for `NC(=O)c1nsc(C(=O)N(c2cccc(F)c2)C(C(=O)NCc2ccccc2)c2ccc(O)cc2)c1N` (centres unmarked), -22.4%.
The result for `COCCSc1ccccc1C(=O)Nc1ccncc1` reads 16.4%; that for `CC(=O)N1CCc2cc(N=NC3=C(O)CCCC3=O)ccc21`, 9.61%; that for `Clc1ccccc1CSc1nnc(-c2ccncc2)o1`, -14%.
The result for `COc1cc(CN2CCN(Cc3ccc(C)cc3)CC2)c([N+](=O)[O-])cc1OC.O=C(O)C(=O)O` reads -77.2%.
Take `COc1ccc(C2=NS(=O)(=O)N(C)C(C(=O)N3CCCCC3)=C2)cc1OC`: the “hERG current change (%, negative = inhibition) at 10uM” value is reported as -4.54%.
The value for `COCC(C)n1c(COc2ccccc2F)nnc1SCC(=O)c1c(N)n(C)c(=O)n(C)c1=O` (centres unmarked) was 16.4%; that for `COc1ccccc1C(=O)N/N=C(\C)c1ccc(NC(=O)C2CC2)cc1` was -3.62%; that for `NNC(=O)C1CC1c1ccc(Cl)cc1` (centres unmarked) was 9.11%.
With `Cc1nc(SCC(N)=O)[nH]c(=O)c1Cc1ccc(OC(C)C)cc1`, the “hERG current change (%, negative = inhibition) at 10uM” value came out at 3.98%.
Turning to `CCn1c(SCC(=O)N=Nc2c(O)[nH]c3ccccc23)nnc1-c1ccc(C(C)(C)C)cc1`, the “hERG current change (%, negative = inhibition) at 10uM” value is -5.11%.
On to `CN1CCN(C(=S)Nc2ccc([N+](=O)[O-])cc2)CC1`, for which the “hERG current change (%, negative = inhibition) at 10uM” value came to -23.1%.
On to `N#CC(C#N)=Cc1ccc(N2CCOCC2)cc1`, for which the “hERG current change (%, negative = inhibition) at 10uM” value came out at -10.7%.
The result for `O=C(COc1ccc(Cl)cc1)NCCS(=O)(=O)N1CCN(c2ccccc2F)CC1` reads 5.38%; that for `O=C(Nc1cccc(-n2cnnn2)c1)c1cc(Cl)nc(Cl)c1`, -4.24%.
The value for `Cc1ccc(S(=O)(=O)c2cnc3cc(C)nn3c2N)cc1` was 0.694%; that for `COc1ccc(C(=O)Nc2ccc(N3CCN(C)CC3)cc2)cc1OC` was -11.9%; that for `CCC1CCc2sc(C(=O)N(C)CC(=O)Nc3ccc(OC)cc3)cc2C1` (centres unmarked) was -18.2%.
Turning to `COc1cccc(CNC(=O)CCC2CCCN(C(=O)c3ccc(C)nc3)C2)c1` (centres unmarked), the “hERG current change (%, negative = inhibition) at 10uM” value was 9.47%.
Regarding `O=C1CCN(CCc2ccccc2)CCN1[C@H](CSc1ccc(Br)cc1)c1ccccc1`, the “hERG current change (%, negative = inhibition) at 10uM” value is -66.2%.
The value for `COc1ccc(-c2cn[nH]c2-c2ccc(OCc3ccc([N+](=O)[O-])cc3)cc2O)cc1` was -9.1%; that for `Cc1c(CCOC(=O)c2ccccc2)sc[n+]1CC(=O)c1ccc(Br)cc1.[Br-]` was -77%; that for `COc1ccc(C(=O)Nc2ccc(S(=O)(=O)N3CCCCC3C)cc2)c(OC)c1OC` (centres unmarked) was -6.46%.
The value for `CCN1CCN(c2nc3ccccc3nc2C(C#N)C(=O)OCc2ccccc2)CC1` (centres unmarked) was -73.7%; that for `Cc1ccc(C(=O)O/N=C(\N)c2ccccn2)c(C)c1` was -3.86%.
In the case of `O=C(CNC(=O)N1CC(=O)Nc2ccccc21)NCc1cccc(Cl)c1`, the “hERG current change (%, negative = inhibition) at 10uM” value is 12.8%.
The result for `C=CCNC(=O)C12CC3(C)CC(C)(CC(C)(C3)C1)C2` reads -11.8%.
The value for `COc1ccc(S(=O)(=O)N2CCOCC2)c(C)c1C` was 5.99%; that for `COc1ccc(Cl)cc1NC(=O)C1CCN(S(C)(=O)=O)CC1` was 3.72%; that for `O=C(O)CNC(=O)/C(=C\c1ccc2c(c1)OCO2)NC(=O)c1ccc(Br)cc1` was 8.77%.
The result for `COc1ccc(C(=O)NCc2ccc3c(c2)OCO3)cc1S(=O)(=O)N(C)Cc1ccccc1` reads -12.3%; that for `Cc1cccn2c(CN[C@@H]3CCCC[C@H]3c3ccccc3)c(C(=O)N3CCOCC3)nc12`, -12.9%.
`CCOC(=O)C1CCN(C2CCN(Cc3nc(-c4ccccc4)no3)CC2)CC1`: the “hERG current change (%, negative = inhibition) at 10uM” value was -71.5%.
The result for `CC(Sc1nncn1C)C(=O)Nc1ccc(S(N)(=O)=O)cc1` (centres unmarked) reads 15.7%.
Take `CCCn1c(=O)c2c(nc3n2CC(C)CN3Cc2ccccc2)n(C)c1=O` (centres unmarked): the “hERG current change (%, negative = inhibition) at 10uM” value was -39.4%.
In the case of `Cc1ccc(OCC(=O)N2CCN(Cc3ccc([N+](=O)[O-])cc3)CC2)cc1.O=C(O)C(=O)O`, the “hERG current change (%, negative = inhibition) at 10uM” value was -81.2%.
Regarding `CCOC(=O)C1CCCN(Cc2nc(N)nc(Nc3ccc(OC)cc3)n2)C1` (centres unmarked), the “hERG current change (%, negative = inhibition) at 10uM” value was -75.6%.
On to `Cc1ccc(NC(=O)C2OCCc3ccccc32)cc1C` (centres unmarked), for which the “hERG current change (%, negative = inhibition) at 10uM” value was found to be -3.78%.
The result for `CCOC(=O)C1CCN(CC(=O)c2c(C)[nH]c3ccccc23)CC1` reads -39.7%.
Turning to `CCOC(=O)c1c(Nc2ccccc2)sc(/C=C2\C=Nc3ccccc32)c1O`, the “hERG current change (%, negative = inhibition) at 10uM” value was 0.585%.
The result for `Cc1ccc(CN(Cc2cc3cccc(C)c3[nH]c2=O)C(=S)NCCCN(C)C)cc1` reads -65%.
Regarding `Cc1oc(-c2ccccc2)nc1CS(=O)CC(=O)NC1CCCCCC1` (centres unmarked), the “hERG current change (%, negative = inhibition) at 10uM” value amounted to -11.5%.
As to `CCn1c(SCC#N)nc2ccccc2c1=O`, the “hERG current change (%, negative = inhibition) at 10uM” value stood at 2.7%.
For `COc1cccc(N2CCN(C(=O)NC3CCCCC3)CC2)c1`, the “hERG current change (%, negative = inhibition) at 10uM” value is on record as 2.57%.
Turning to `COc1cc(CNCCc2ccccc2)cc(Cl)c1OCc1ccccc1.Cl`, the “hERG current change (%, negative = inhibition) at 10uM” value was -18.7%.
The value for `Cl.Oc1cccc(C(O)CNCc2ccc(-c3ccccc3)cc2)c1` (centres unmarked) was -66%; that for `CCOc1ccc(NC(=O)C2CCCN(c3nn4c(=O)cc(C)nc4s3)C2)cc1` (centres unmarked) was -7.14%; that for `CCC(C)NC(=O)c1ccc(CSCc2ccc(Cl)cc2)o1` (centres unmarked) was -38.9%.
As to `Cn1c(SCC(=O)Nc2ccc(F)cc2)nnc1C1CC1`, the “hERG current change (%, negative = inhibition) at 10uM” value worked out at 4.27%.
Regarding `COc1ccc(NC(C)=O)cc1NC(=O)CN1CCN(C(=O)c2ccco2)CC1`, the “hERG current change (%, negative = inhibition) at 10uM” value is listed as 13.9%.
Take `O=C(NCC(c1ccco1)N1CCc2ccccc21)c1ccccc1Br` (centres unmarked): the “hERG current change (%, negative = inhibition) at 10uM” value is -29.3%.
The value for `CC1CCN(S(=O)(=O)c2cc(C(=O)N3CCN(c4ncccn4)CC3)ccc2Br)CC1` was -72.4%; that for `CC(C)(C)n1nnnc1C(c1cccnc1)N1CCN(C(=O)c2ccco2)CC1` (centres unmarked) was -15.1%.
The result for `COc1cc(C(=O)OC(C)CN2CCCCC2)cc(OC)c1OC.Cl` (centres unmarked) reads -4.43%; that for `Cc1ccc(S(=O)(=O)NCC(=O)OCc2cc(=O)oc3cc(C)ccc23)cc1`, -3.27%; that for `O=C(CN1C(=O)C2CC=CCC2C1=O)Nc1nnc(C2CC2)s1` (centres unmarked), 6.01%.
For the molecule `CCc1ccc(OCc2nnc(SCC(=O)NCc3ccco3)o2)cc1`, the “hERG current change (%, negative = inhibition) at 10uM” value was -55.2%.
The result for `Cc1ccc(C(=O)Nc2cc3c(oc2=O)CCCC3=O)cc1` reads -2.47%; that for `O=C1COc2ccc3ccccc3c2CN1`, 6.37%; that for `CCOc1ccc(C(=O)CCC(=O)N(CC)CC(=O)NCc2cccs2)cc1`, -19.9%.
The result for `CSc1nnc(-c2ccccc2)n1C` reads 5.22%.
As for `N#C/C(=C\c1c(N2CCN(Cc3ccccc3)CC2)nc2ccccn2c1=O)S(=O)(=O)c1ccccc1`, the “hERG current change (%, negative = inhibition) at 10uM” value was 0.944%.
`CCC(C)(C)n1nnnc1C(C(C)C)N1CCN(C)CC1.Cl` (centres unmarked): the “hERG current change (%, negative = inhibition) at 10uM” value was 6.63%.
The value for `CC1CC(C)CN(CC(O)COCCOc2ccc(Br)cc2)C1.Cl` (centres unmarked) was -71.6%; that for `COc1cc2nc(CN3CCN(S(=O)(=O)c4ccc(Cl)cc4)CC3)[nH]c(=O)c2cc1OC` was -58.2%.
As for `CCOC(=O)c1ccc2c(c1)nc(COc1ccc3ccccc3c1)n2CC`, the “hERG current change (%, negative = inhibition) at 10uM” value is 3.73%.
As for `CCOc1ccc(N2CC(C(=O)N3CCCC3)CC2=O)cc1` (centres unmarked), the “hERG current change (%, negative = inhibition) at 10uM” value is -4.65%.
The value for `COCCn1c(SCC(=O)Nc2sc(C)c(C)c2C#N)nnc1C(C)C` was -3.62%.
The value for `Cc1cccc(Cn2c(SCCN3CCCCC3)nc3c2c(=O)[nH]c(=O)n3C)c1` was -79.1%; that for `O=[N+]([O-])c1ccc(-c2nn(-c3ccccc3)cc2/C=N/n2c(-c3ccncc3)n[nH]c2=S)cc1` was 19.4%.
`CC(=O)c1sc2nc(-c3ccco3)ccc2c1N`: the “hERG current change (%, negative = inhibition) at 10uM” value turned out to be 0.505%.
The result for `CCCCCC1CC(CC(=O)Nc2ccc([N+](=O)[O-])cc2)OC1=O` (centres unmarked) reads -53.1%; that for `CC(CN1CCCCC1)OC(=O)C(C)(c1ccccc1)c1ccccc1.Cl` (centres unmarked), -52.3%; that for `Cc1ccc2nc(/C(C#N)=C\c3ccc(Oc4ccc([N+](=O)[O-])cn4)cc3)[nH]c2c1`, 1.61%.
The result for `COc1ccc(C/C(C)=N/NC(=O)c2cc(C)oc2C)cc1` reads 4.56%.
For the molecule `O=C(OCc1cc(=O)oc2cc(O)ccc12)c1cc(S(=O)(=O)N2CCOCC2)ccc1F`, the “hERG current change (%, negative = inhibition) at 10uM” value was found to be 5.32%.
The result for `COc1ccc(C(=O)/C=C/NCc2ccc(F)cc2)cc1OC` reads -65%.
The value for `COc1ccccc1Oc1ccc(N2CC(C(=O)OCC(=O)c3ccccc3)CC2=O)cc1` (centres unmarked) was 18%; that for `O=C(Cn1c(=O)oc2ccccc21)N1CCCC1` was 14.4%.
In the case of `COC(=O)C1C2C=CC3(CN(c4cccc(Cl)c4)C(=O)C13)O2` (centres unmarked), the “hERG current change (%, negative = inhibition) at 10uM” value is reported as 2.49%.
The value for `O=C(Nc1ccccc1N1CCN(C(=O)c2ccccc2)CC1)c1ccc2c(c1)OCO2` was -60.7%; that for `CN(C)S(=O)(=O)N1CCN(C(=O)c2cccs2)CC1` was 7.17%; that for `Cc1cccc(Nc2nc(N)nc(CN3CCN(Cc4ccc5c(c4)OCO5)CC3)n2)c1` was -75.2%.
The value for `O=C1CCNc2c(Cl)cc(Cl)cc21` was -2.74%; that for `O=C(NCc1ccccc1)C1CCN(S(=O)(=O)c2cc([N+](=O)[O-])ccc2Cl)CC1` was -7.61%.
The value for `O=C(COC(=O)c1cc(S(=O)(=O)NCc2ccccc2)ccc1O)c1cc2ccccc2o1` was 11.9%.
On to `CC12COC3(C(=O)Nc4ccc(F)cc4)CC1CCC32C` (centres unmarked), for which the “hERG current change (%, negative = inhibition) at 10uM” value is reported as -18%.
As to `O=C1NCC(COc2cccc3ccccc23)O1` (centres unmarked), the “hERG current change (%, negative = inhibition) at 10uM” value is reported as 13.3%.
Take `COc1cc(CNC(C)(C)C)cc(Br)c1OCc1cccs1.Cl`: the “hERG current change (%, negative = inhibition) at 10uM” value is given as -28.7%.
In the case of `Cc1cc(C(=O)CSc2ncn[nH]2)c(C)n1-c1cccc(S(=O)(=O)N2CCOCC2)c1`, the “hERG current change (%, negative = inhibition) at 10uM” value is reported as -28.5%.
The value for `Cn1c(N)c(C(=O)CNC2CCCCC2)c(=O)n(C)c1=O` was 5.61%.
The value for `CC(C)C(NC(=O)OCc1ccccc1)C(=O)OCC(=O)N1C(C)CCCC1C` (centres unmarked) was 4.95%.
The value for `COc1ccc(N2CCN(S(=O)(=O)CCNC(=O)COc3ccccc3OC)CC2)cc1` was -1.02%.
In the case of `O=C(CSc1ncccc1-c1nc2ccccc2[nH]1)N1CCCCC1`, the “hERG current change (%, negative = inhibition) at 10uM” value was -16.3%.
The result for `COc1ccc(CN2CCOCCOCCOCCOCCOCC2)cc1` reads -20.7%.
As to `Cc1ccc(-c2ccc(CCC(=O)O)o2)cc1`, the “hERG current change (%, negative = inhibition) at 10uM” value came to 14.5%.
The value for `COc1cc2ccccc2cc1C(=O)Nc1ccncc1` was -24.8%.
